From PubChem
HT1080 IDH1KD tx: kills HT-1080 cells with IDH1 knockdown; AID 686971; HT-1080 IDH1 knockdown viability, ATP luminescence, 48 h; hit rate 2% among 360,000; Potency, µM (top dose mostly 46.1 µM), most hits filed as cytotoxic
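% activity derives from luminescence (CellTiter-Glo), normalised to DMSO and no-cell wells. HT-1080-IDH1KD cells, 750/well, had 48 h compound exposure at 37 °C.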
MCF10A rereplic: inducers of DNA re-replication in MCF 10A breast cells; MCF 10A DNA re-replication, Hoechst nuclear intensity, 48 h; Potency, µM (series often up to 46.1 µM), actives largely listed as activators; hit rate 2.9% among 350,000; AID 624296; also: nearly all actives have a fitted effect of over 50% in size
KB-V1 cytotox: kills drug-selected multidrug resistant KB-V1 cells. KB-V1 MDR cells viability, CellTiter-Glo, 72 h. Potency, µM (doses to about 46.1 µM), usual class: cytotoxic. hit rate 3.4% among 400,000; also: nearly all actives have a fitted effect of over 60% in size
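Cytotoxicity toward P-gp-expressing KB-V1 cells was determined as loss of CellTiter-Glo luminescence after 72 h at 37 degrees C. Compounds were tested in quantitative HTS format across a concentration range, with curves fitted to normalized data.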
KB-3-1 cytotox: kills parental KB-3-1 adenocarcinoma cells. KB-3-1 viability, CellTiter-Glo ATP luminescence, 72 h. Potency, µM (doses to about 46.1 µM), actives largely listed as cytotoxic. hit rate 1.4% among 400,000; also: nearly all actives have a fitted effect of over 60% in size
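KB-3-1 cells, DMEM (no phenol red) + 10% FBS; compound by pin transfer, 72 h, 37 °C. Readout: CellTiter-Glo luminescence after 10 min. Data normalized, curve-fitted.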
SW480 rereplic: inducers of DNA re-replication in SW480 colon cancer cells. SW480 DNA re-replication, Hoechst DNA content imaging, 48 h. Potency, µM (doses to about 46.1 µM), hits mostly activators. hit rate 1.8% among 340,000; also: nearly all actives have a fitted effect of over 55% in size
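First, 250 cells per well were seeded. Next, compound or vehicle (23 nL) was pinned in, plates sat 48 hr at 37 C. Finally Hoechst was added for 40 min before fluorescence scanning.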
HT1080NT lethal: kills 2HG-producing HT-1080-NT fibrosarcoma cells; hit rate 1.6% among 360,000; Potency, µM (series often up to 46.1 µM), actives largely listed as cytotoxic; HT-1080-NT fibrosarcoma viability, CellTiter-Glo ATP luminescence, 48 h;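 also: NT is the 2HG producing partner of a matched IDH1 knockdown line; nearly all actives have a fitted effect of over 55% in size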
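HT-1080-NT fibrosarcoma cells (2HG-overproducing), 750 cells/well in RPMI with 5% FBS, dosed after 2 h and incubated 48 h at 37C. CellTiter-Glo luminescence normalized to DMSO and no-cell wells; concentration-response curves fitted and classed.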
Hits are given with their value; . = inactive; ? = inconclusive; / = no result given; [ ] = another dose, or the depositor's remark. In the library only some 8% were active in any assay of this set; here they are far more common. Calls follow the shape of the dose curve; as a rule, active = well fitted curve in the direction sought with a large enough effect; inconclusive = small, poorly fitted or top-dose-only effect, or another doubt; inactive = no such curve, though single readings can be large; an effect the other way counts as inactive or inconclusive.

SMILES	HT1080 IDH1KD tx	MCF10A rereplic	KB-V1 cytotox	KB-3-1 cytotox	SW480 rereplic	HT1080NT lethal
Cc1oc(-c2ccccc2F)nc1CN1CCC(C(=O)NCCC2=CCCCC2)CC1	.	.	8.2µM	?	.	.
CN1CCN(Cc2cc(COCc3ccccc3)c3cccnc3c2O)CC1	?	?	?	?	6.3µM	?
COc1ccc(CC(=O)c2cc(OC)c(OC)cc2CC(=O)O)cc1OC	.	.	.	.	.	.
CCN(CC)c1ccc2cc(C=O)c(=O)oc2c1	.	12µM	.	?	?	.
O=C(NCC(c1ccco1)S(=O)(=O)c1cccs1)c1ccc(F)c(F)c1 (stereo not drawn)	/	/	.	.	/	/
CCN(Cc1nc2ccccc2c(=O)[nH]1)Cc1nc2cc(OC)c(OC)cc2c(=O)[nH]1	.	.	.	.	.	.
Cc1ccc(Cl)cc1N1CCN(C(=O)c2ccc3c(c2)N(Cc2ccccc2F)C(=O)c2ccccc2S3(=O)=O)CC1	/	/	.	.	/	/
N#Cc1cnn2c(-c3ccc(Cl)cc3Cl)ccnc12	.	.	16µM	.	.	.
C[C@H](NC(=O)c1[nH]cnc1C(=O)Nc1ccc(CNC(=O)OC(C)(C)C)cc1)C(=O)OCc1ccccc1	?	?	?	?	.	?
CCOc1c(Br)ccc2c1sc1nc[nH]c(=O)c12	.	?	21µM	?	.	.
OC(c1ccccc1)C1CN(Cc2ccccc2)CCC1(O)c1ccccc1 (stereo not drawn)	.	.	23µM	.	.	.
COC(=O)c1cc(C(=O)c2ccccc2)n2c(=O)/c(=C\N(C)C)sc12	.	.	.	.	.	.
COc1ccc(C(C)NC(=O)c2ccc(Cl)cc2)cc1OC (stereo not drawn)	.	.	21µM	.	.	.
O=C(CSc1ncnc2c1cnn2-c1ccccc1)Nc1ccc2c(c1)OCO2	.	15µM	.	.	.	.
CCOC(=O)c1ccc(NS(=O)(=O)c2cc3c(cc2C)n(C)c(=O)c(=O)n3C)cc1	/	/	?	.	/	/
Cc1ccc(-n2ncc3c(=O)n(CC(=O)N4CCN(c5ccccc5F)CC4)cnc32)cc1C	.	?	.	.	.	.
CCOc1ccccc1CNC(=O)c1cc2oc3ccccc3c2n1CC	?	18µM	?	?	.	.
CC(C)(C)C(=O)NC1(C(F)(F)F)C(=O)Nc2c1c(=O)[nH]c(=O)n2-c1ccccc1 (stereo not drawn)	/	/	.	.	/	/
CCOc1ccc(NC(=O)c2ccc(F)c(S(=O)(=O)N3CCN(c4ccccn4)CC3)c2)cc1	?	.	2.3µM	.	.	.
COC(=O)CNC(=O)COC(=O)/C=C/c1ccccc1[N+](=O)[O-]	.	5.8µM	.	.	.	.
CC(=O)c1sc2nc(CSc3nnnn3-c3ccccc3)[nH]c(=O)c2c1C	.	.	.	.	.	.
O=C(NNC(=S)Nc1ccc(Br)cc1)c1ccc(N2CCOCC2)c([N+](=O)[O-])c1	.	?	.	.	.	.
COC(=O)CSc1c(-c2ccccc2)c2cc(Cl)ccc2[nH]c1=O	.	.	.	.	.	.
Cc1ccc(C)c(NC(=O)C(Sc2nncn2C)c2ccccc2)c1 (stereo not drawn)	.	.	15µM	.	.	.
O=C(N/N=C/c1ccc(O)cc1)c1cc(-c2ccccc2)nc2ccccc12	.	?	.	?	.	.
SMILES	HT1080 IDH1KD tx	MCF10A rereplic	KB-V1 cytotox	KB-3-1 cytotox	SW480 rereplic	HT1080NT lethal
O=C(O)CCC(=O)N1CCN(c2nc(-c3ccccc3Cl)c3cc(Br)ccc3n2)CC1	.	21µM	.	.	.	.
Cc1ccc(C)c(NC(=O)N2CCC(N3CCN(Cc4ccc(F)cc4)C(=O)C3=O)CC2)c1	/	/	.	.	/	/
N#Cc1c(N2CCCC2)nc(N)c2c(N)nc(N3CCCC3)cc12	.	?	0.73µM	?	?	.
CC1CCCN(S(=O)(=O)c2ccc(NC(=O)Cn3nnc(-c4ccccc4F)n3)cc2)C1 (stereo not drawn)	?	?	.	.	?	?
Cc1cccc(C)c1Nc1nnc(SCc2nc3ccccc3s2)s1	.	?	16µM	.	.	.
Cc1ccc2nc(N(CCN(C)C)C(=O)/C=C/c3cccs3)sc2c1	?	26µM	.	.	?	.
COc1cccc(N2CCN(C(=O)c3cccn3-c3nnc(N4CCCC4)s3)CC2)c1	/	/	.	.	/	/
CCOc1ccc(Cl)cc1S(=O)(=O)N1CCN(c2ccc(F)cc2)CC1	.	?	.	.	?	.
Nc1nonc1-n1nnc(C(=O)N/N=C/c2cc(Br)ccc2O)c1CNc1ccccc1	23µM	7.3µM	.	?	?	?
C/C(=N/Nc1nc(-c2ccccc2)cc(-c2ccc(F)cc2)n1)c1cccc(N)c1	?	.	5.2µM	?	?	?
Nc1c(Cl)ncnc1NCCO	.	.	?	.	.	.
O=S(=O)(c1ccccc1)N1CCC(O)(CN2CCN(c3ccccc3)CC2)CC1	.	.	.	.	.	.
COc1ccc(CCNC(=O)c2cc(-c3ccc(C)cc3)nc3n[nH]c(-c4ccc(F)cc4)c23)cc1OC	/	/	.	.	/	/
Cc1cccc(C)c1OCC(=O)Nc1nnc(C2CCCO2)s1 (stereo not drawn)	.	.	18µM	.	?	.
N#Cc1nc(-c2ccc(OCc3ccccc3Cl)cc2)oc1N1CCCCCC1	/	/	.	.	/	/
Cc1nc2c(C(=O)NCCC(C)C)cnn2c(C)c1Cc1c(F)cccc1Cl	/	/	?	.	/	/
Cn1cccc1/C=C1\SC(=Nc2ccccc2)NC1=O	5.17µM	?	2.59µM	2.31µM	?	?
CCOC(=O)NC(C(Cl)(Cl)Cl)S(=O)(=O)c1ccccc1 (stereo not drawn)	?	?	.	.	?	?
COc1ccc(NC(=O)CC(c2ccc(F)cc2)c2ccc(OC(C)C)cc2)cc1 (stereo not drawn)	.	18µM	?	.	.	.
COC(=O)c1ccccc1NC(=O)CN1CCN(c2ccccn2)CC1	.	.	.	.	.	.
CCc1nnc(SCC(=O)Nc2cc(Cl)c(OC)cc2OC)c2cc3oc(C)cc3n12	/	/	.	.	/	/
NC(=O)C1CCN(c2nc(C3CC3)nc3c2nnn3Cc2ccccc2Cl)CC1	.	21µM	.	.	.	.
Cc1ccccc1NC(=S)N(CCCN1CCC(C)CC1)Cc1ccco1	.	.	.	.	.	.
CCOc1ccc2ccccc2c1/C=N\NC(=O)OC	.	.	.	.	.	.
CCc1nc2ccccc2[nH]1	.	.	.	.	.	.
Cc1ccc(-c2ccc(CCC(=O)O)n2-c2ccc(C(C)C)cc2)cc1	/	/	.	.	/	/
